Common to all, as to set-up: scale not given: direction of the effect not stated beside the values
In test [1] the target is Protein translocase subunit SecA (Escherichia coli (strain K12)) (UniProt P10408). Put plainly: Assay to Identify E. coli SecA ATPase Inhibitors. Type of test: functional. The note with it: 30 µM.
For test [2], the target named is T1, Ubiquitin-activating enzyme e1, putative (Leishmania donovani (strain BPK282A1)) (UniProt E9BSI1).
T1 sequence (whole entry): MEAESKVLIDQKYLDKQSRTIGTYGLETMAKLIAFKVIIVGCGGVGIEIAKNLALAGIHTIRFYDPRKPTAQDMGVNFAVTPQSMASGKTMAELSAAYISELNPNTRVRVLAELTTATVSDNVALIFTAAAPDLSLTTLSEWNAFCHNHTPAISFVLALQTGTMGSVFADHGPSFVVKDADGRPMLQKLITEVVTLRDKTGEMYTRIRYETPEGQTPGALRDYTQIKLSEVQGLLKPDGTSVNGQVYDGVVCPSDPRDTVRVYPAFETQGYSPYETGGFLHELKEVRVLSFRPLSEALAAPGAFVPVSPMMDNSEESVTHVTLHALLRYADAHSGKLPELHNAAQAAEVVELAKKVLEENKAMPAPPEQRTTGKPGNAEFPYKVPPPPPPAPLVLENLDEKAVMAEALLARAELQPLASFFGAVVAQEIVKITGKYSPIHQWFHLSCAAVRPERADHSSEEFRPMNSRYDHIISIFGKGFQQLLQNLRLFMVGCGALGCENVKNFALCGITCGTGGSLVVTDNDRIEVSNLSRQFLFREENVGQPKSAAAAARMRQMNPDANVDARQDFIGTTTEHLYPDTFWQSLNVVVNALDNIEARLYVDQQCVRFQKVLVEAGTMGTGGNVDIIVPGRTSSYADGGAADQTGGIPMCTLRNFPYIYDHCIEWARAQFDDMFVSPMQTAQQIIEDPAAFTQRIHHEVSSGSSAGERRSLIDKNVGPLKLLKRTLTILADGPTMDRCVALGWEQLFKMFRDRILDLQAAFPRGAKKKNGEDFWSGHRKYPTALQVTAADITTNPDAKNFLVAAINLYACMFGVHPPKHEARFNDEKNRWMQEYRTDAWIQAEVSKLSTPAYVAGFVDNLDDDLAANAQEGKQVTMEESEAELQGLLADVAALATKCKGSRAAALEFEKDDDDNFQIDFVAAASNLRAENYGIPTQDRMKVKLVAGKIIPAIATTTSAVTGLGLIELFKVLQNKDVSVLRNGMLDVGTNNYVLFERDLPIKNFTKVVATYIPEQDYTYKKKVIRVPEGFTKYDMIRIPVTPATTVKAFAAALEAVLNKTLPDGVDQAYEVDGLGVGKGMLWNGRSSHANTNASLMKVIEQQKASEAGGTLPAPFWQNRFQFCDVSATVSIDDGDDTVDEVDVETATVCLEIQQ
Put plainly: Leishmania donovani Ubiquitin Activating Enzyme (LdE1). Format: functional. The note with it: 30 µM.

The target of test [3] is AMP-activated protein kinase, AMPK (Homo sapiens) (UniProt P54646+O43741+P54619+Q9UGJ0+Q9Y478+Q13131+Q9UGI9). Nature of the test: AMP-dependent Kinase enzyme assay. An in vitro enzyme assay that detects ADP turnover that is directly proportional to AMPK activity. This uses naive AMPK that is activated during the assay with MK-8722. Type of test: functional. The note with it: 30 µM.

Test [4] addresses Sialic acid-binding Ig-like lectin 9 (Homo sapiens) (UniProt Q9Y336). Nature of the test: Hs-Siglec9 ALPHAscreen SOP 20170721. The note with it: 10 µM. A general note: Bead proximity is the source of the signal in Alpha formats.
The test system of another test is Trypanosoma cruzi. Put plainly: Trypanosoma cruzi phosphomannomutase and mannose-1-phosphate guanylyltransferase assay. Type of test: functional. The note with it: 10 µM.
In test [5] the target is T2, Arginase-2, mitochondrial (Homo sapiens) (UniProt P78540).
T2 sequence (whole entry): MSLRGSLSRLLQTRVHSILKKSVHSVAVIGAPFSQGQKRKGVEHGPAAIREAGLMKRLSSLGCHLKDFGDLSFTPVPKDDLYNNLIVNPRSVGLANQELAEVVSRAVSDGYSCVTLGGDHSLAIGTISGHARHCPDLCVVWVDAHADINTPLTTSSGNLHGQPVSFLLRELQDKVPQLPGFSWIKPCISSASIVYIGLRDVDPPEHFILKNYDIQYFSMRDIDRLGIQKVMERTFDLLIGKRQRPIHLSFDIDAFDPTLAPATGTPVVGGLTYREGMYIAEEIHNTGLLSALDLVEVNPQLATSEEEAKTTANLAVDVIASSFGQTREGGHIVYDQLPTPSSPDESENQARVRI
Put plainly: in vitro enzyme assay to detect the production of urea directly proportional to the activity of Arginase II. Also: in the data most compounds retested in dose-response had high values. Format: functional. Particulars: 33.3 µM.

For test [6], the target named is T3, Proteasome subunit beta (Trypanosoma cruzi) (UniProt O96673).
T3 sequence (whole entry): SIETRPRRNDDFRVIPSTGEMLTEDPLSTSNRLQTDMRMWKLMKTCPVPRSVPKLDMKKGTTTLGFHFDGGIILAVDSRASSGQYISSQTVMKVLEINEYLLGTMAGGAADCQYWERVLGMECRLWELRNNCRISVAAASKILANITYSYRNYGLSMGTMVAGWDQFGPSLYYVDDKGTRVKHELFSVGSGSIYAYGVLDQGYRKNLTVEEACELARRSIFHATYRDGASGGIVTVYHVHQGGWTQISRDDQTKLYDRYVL
Nature of the test: Trypanosoma cruzi proteasome chymotrypsin-like activity (TcProtChymo) assay. Also: in the data most compounds retested in dose-response had high values. Type of test: functional. The note with it: 9.37 µM.

For the next test, the species on record is Homo sapiens. Nature of the test: To identify inhibition of the IFN signalling (Jak-Stat) pathway via expression of an eGFP reporter gene under the control of an IFN-stimulated response element (ISRE) containing MxA promoter. Format: functional. The note with it: 30 µM.
Test [7] concerns the target T4, Tyrosyl-tRNA synthetase, putative (Trypanosoma cruzi (strain CL Brener)) (UniProt Q4DSP6).
T4 sequence (whole entry): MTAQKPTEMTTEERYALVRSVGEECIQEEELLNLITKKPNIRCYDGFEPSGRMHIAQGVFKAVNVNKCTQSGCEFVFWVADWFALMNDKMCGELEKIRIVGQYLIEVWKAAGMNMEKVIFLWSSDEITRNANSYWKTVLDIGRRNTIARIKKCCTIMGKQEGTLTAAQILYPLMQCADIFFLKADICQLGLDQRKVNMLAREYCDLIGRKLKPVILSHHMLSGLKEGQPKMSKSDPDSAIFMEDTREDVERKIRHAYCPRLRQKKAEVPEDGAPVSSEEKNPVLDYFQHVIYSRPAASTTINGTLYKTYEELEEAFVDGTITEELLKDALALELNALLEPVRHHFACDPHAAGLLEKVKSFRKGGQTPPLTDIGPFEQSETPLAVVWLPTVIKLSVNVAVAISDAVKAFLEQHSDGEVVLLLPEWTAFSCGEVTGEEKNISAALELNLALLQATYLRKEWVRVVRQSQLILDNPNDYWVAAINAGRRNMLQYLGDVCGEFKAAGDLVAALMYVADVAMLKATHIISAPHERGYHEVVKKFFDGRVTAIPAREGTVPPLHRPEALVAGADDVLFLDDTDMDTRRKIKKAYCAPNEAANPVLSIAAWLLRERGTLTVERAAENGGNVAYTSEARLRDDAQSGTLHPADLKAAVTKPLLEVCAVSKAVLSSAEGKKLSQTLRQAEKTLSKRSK
Nature of the test: Trypanosoma cruzi tyrosyl tRNA synthetase (TcYRS) _High Tyrosine SOP. Also: in the data most compounds retested in dose-response had high values. Type of test: functional. Particulars: 30 µM.

Test [8] addresses T4, Tyrosyl-tRNA synthetase, putative (Trypanosoma cruzi (strain CL Brener)). Nature of the test: Trypanosoma cruzi tyrosyl tRNA synthetase (TcYRS) SOP. Type of test: functional. Particulars: 30 µM.
The target in test [9] is Chromo domain-containing protein 1 (Saccharomyces cerevisiae (strain ATCC 204508 / S288c) (Baker's yeast)) (UniProt P32657). Put plainly: ScCHD-1 Enzyme Inhibition Assay. Also: in the data most compounds retested in dose-response had high values. Format: functional. Particulars: 30 µM.

For some of these results: Measured potencies and affinities stand elsewhere.

Sequence of Sialic acid-binding Ig-like lectin 9 (Homo sapiens) (Q9Y336 whole entry): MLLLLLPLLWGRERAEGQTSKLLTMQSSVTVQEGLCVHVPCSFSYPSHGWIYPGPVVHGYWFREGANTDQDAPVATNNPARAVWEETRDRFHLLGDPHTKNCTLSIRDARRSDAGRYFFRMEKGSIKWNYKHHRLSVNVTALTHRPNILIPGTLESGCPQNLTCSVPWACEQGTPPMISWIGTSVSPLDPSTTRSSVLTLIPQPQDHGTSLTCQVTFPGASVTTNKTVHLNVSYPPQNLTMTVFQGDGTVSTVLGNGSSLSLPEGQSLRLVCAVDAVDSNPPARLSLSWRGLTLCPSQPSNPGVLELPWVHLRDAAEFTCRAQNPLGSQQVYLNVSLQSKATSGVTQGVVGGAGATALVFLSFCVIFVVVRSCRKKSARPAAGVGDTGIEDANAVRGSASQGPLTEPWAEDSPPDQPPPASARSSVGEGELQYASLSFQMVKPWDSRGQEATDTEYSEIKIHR
Sequence of Protein translocase subunit SecA (Escherichia coli (strain K12)) (P10408 whole entry): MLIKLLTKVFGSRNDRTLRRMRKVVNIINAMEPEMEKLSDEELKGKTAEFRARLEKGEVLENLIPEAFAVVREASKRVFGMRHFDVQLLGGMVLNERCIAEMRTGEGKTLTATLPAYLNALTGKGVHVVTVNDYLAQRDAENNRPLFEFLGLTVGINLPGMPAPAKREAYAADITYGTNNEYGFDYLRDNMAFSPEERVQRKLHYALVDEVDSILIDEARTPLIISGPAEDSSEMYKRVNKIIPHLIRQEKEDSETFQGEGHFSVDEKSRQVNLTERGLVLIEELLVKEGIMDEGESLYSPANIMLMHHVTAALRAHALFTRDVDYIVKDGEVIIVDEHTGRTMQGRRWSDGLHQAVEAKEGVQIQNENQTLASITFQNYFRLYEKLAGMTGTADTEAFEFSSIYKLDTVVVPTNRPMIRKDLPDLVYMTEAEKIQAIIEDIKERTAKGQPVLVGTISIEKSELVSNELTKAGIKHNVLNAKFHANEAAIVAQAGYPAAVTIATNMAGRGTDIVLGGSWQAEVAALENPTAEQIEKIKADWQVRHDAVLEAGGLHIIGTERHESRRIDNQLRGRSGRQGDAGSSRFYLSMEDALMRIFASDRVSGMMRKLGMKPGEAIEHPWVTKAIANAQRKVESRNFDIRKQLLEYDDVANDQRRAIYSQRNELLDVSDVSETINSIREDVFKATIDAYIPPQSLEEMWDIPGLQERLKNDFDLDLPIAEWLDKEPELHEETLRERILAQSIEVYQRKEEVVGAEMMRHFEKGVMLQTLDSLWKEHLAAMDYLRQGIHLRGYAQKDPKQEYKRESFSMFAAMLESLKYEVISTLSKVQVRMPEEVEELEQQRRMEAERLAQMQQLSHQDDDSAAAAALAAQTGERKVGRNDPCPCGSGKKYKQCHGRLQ
Sequence of Chromo domain-containing protein 1 (Saccharomyces cerevisiae (strain ATCC 204508 / S288c) (Baker's yeast)) (P32657 whole entry, the tested form may be a part): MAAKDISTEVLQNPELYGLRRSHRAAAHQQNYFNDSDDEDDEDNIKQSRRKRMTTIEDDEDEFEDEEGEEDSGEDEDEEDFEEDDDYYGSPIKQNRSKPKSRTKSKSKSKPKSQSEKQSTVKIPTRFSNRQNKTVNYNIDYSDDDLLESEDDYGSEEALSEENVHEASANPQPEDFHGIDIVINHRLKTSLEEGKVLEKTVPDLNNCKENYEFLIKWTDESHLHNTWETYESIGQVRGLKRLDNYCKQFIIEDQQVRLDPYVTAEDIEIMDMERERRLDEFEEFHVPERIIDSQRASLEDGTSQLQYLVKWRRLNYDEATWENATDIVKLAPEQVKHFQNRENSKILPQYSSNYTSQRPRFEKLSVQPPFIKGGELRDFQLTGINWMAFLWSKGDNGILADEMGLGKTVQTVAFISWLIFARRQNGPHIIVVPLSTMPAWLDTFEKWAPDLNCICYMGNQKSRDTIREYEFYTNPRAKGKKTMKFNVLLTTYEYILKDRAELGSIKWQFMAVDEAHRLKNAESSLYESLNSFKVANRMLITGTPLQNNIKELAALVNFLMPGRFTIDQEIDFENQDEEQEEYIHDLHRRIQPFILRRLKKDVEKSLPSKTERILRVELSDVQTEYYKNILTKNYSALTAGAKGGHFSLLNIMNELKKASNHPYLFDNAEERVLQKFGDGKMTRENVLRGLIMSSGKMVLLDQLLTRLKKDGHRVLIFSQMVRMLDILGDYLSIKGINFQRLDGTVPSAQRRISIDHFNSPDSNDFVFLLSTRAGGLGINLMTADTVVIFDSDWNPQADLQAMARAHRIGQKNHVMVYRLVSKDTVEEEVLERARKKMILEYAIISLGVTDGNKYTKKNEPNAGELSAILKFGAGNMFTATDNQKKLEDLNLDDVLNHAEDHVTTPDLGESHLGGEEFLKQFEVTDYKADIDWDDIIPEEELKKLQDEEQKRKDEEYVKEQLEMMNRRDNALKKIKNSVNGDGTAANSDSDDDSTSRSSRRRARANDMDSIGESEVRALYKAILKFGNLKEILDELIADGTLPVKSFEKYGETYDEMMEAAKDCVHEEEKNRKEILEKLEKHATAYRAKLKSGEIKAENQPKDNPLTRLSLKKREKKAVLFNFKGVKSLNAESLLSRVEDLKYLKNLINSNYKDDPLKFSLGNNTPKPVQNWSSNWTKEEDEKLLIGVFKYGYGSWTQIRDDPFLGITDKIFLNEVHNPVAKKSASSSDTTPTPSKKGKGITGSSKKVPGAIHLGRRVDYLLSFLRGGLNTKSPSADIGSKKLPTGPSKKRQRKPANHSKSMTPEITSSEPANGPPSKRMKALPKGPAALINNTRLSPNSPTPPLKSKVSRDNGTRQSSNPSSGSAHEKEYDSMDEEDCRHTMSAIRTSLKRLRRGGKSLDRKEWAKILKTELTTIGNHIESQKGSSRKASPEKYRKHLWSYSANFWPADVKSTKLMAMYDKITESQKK

For the molecule `Cc1cnn(Cc2cc(F)ccc2F)c1NC(=O)C1COCCO1` (stereo unspecified), the Percent Effect was -7.31% in [1]; 2.67% in test [2]; 1.44% in test [3]; 22.4% in [4]; 0.876% in the test on Trypanosoma cruzi; 4.17% in test [5]. The Percent Effect in test [6] is 5.75%; in the test listed under Homo sapiens it was 5.83%; in test [7], 4.92%; in test [8], 13.6%; in test [9], -4.84%.

In the case of `CCc1nc(C)c([C@H]2CN(C)C[C@@H]2C(=O)NCCc2cnccn2)[nH]1`, the Percent Effect in [1] is -4.56%; in test [2], 8.11%; in test [3] it was 3.09%; in test [4], 6.61%; in the test with Trypanosoma cruzi, 1.54%; in test [5], 2.86%. For the same molecule, the Percent Effect in test [6] was 6.72%; in the test filed under Homo sapiens, 3.41%; in [7], 10.1%; in test [8], 17.1%; in test [9], -3.65%.

Regarding `NC(=O)NCC(=O)N1C[C@H]2CC[C@@H]1CN(Cc1ccccc1)C2`, the Percent Effect in [1] was -4.49%; in test [2] it was 5.48%; in test [3] it was 6.44%; in [4] it was -9.32%; with Trypanosoma cruzi it was -0.979%; in test [5], -6.82%. Also, the Percent Effect in test [6] was 11.4%; in the test listed under Homo sapiens it was -13.6%; in test [7] it was 6.45%; in [8] it was 7.5%; in test [9], -5.72%.

On to `Cc1ccc(-c2cccc(-c3ccn(CCN4CCCC4)n3)c2)nn1`, for which the Percent Effect in test [1] is -0.771%; in test [2], -8.11%; in test [3], -1.02%; in test [4] it was 3.72%; in the test on Trypanosoma cruzi, -3.09%; in test [5] it was 0.952%. For the same molecule, the Percent Effect in test [6] was found to be 4.31%; in the test filed under Homo sapiens, 7.06%; in [7], 5.82%; in [8], 0%; in test [9] it was 0.00646%.

`CCc1nc(C)c(C(=O)NCCNc2cnccn2)s1`: the Percent Effect is -1.34% in test [1]; 21.1% in [2]; -0.0117% in test [3]; -1.62% in test [4]; 1.77% in the test on Trypanosoma cruzi; -1.44% in [5]. Moreover, the Percent Effect is 15.8% in test [6]; 4.13% in the test listed under Homo sapiens; 9.36% in [7]; 25.9% in test [8]; -8.55% in test [9].

Take `Cn1ccnc1N1CCN(C(=O)Cc2ccc(F)cc2)CC1`: the Percent Effect is -3.69% in [1]; 13% in test [2]; 5.01% in test [3]; 3.61% in test [4]; 2.86% in the test on Trypanosoma cruzi; 0.645% in [5]. In addition, the Percent Effect is 17.6% in test [6]; 14.3% in the test listed under Homo sapiens; 6.35% in test [7]; 11.5% in test [8]; -9.3% in test [9].

Regarding `Cn1cc(C[C@H]2[C@H](N3CCOCC3)CCN2C(=O)c2ccco2)cn1`, the Percent Effect in test [1] is -7.84%; in test [2], 5.33%; in test [3] it was 7.06%; in [4], -0.822%; in the test with Trypanosoma cruzi, -7.09%; in test [5] it was -0.699%. In addition, the Percent Effect in test [6] was 7.49%; in the test filed under Homo sapiens it was 21.2%; in [7], 2.13%; in [8], 6.41%; in test [9], -4.64%.

Consider `CCOc1ccc(CC(CNC(=O)c2ccoc2)C(N)=O)cc1` (stereo unspecified), for which the Percent Effect was -5.97% in test [1]; 13% in [2]; -355% in test [3]; -18.6% in [4]; 8.13% with Trypanosoma cruzi; -3.16% in test [5]. Besides, the Percent Effect in test [6] was 16.7%; in the test listed under Homo sapiens, 7.68%; in test [7], 7.62%; in [8], 21.2%; in test [9], -16.2%.

Take `Cc1cc(CNC2CCCN(c3cccnn3)C2)no1` (stereo unspecified): the Percent Effect is -0.548% in test [1]; -2.6% in test [2]; -12.2% in [3]; 5.49% in test [4]; 0.885% in the test on Trypanosoma cruzi; -5.52% in test [5]. Moreover, the Percent Effect in [6] is 15.5%; in the test filed under Homo sapiens it was 18.9%; in test [7], 5.38%; in test [8] it was 13.6%; in test [9], -2.81%.

Consider `COc1ccc(C)cc1CN(C)Cc1nc2c(cnn2C)c(=O)[nH]1`, for which the Percent Effect was -1.35% in test [1]; 18.4% in test [2]; 1.85% in test [3]; 2.21% in test [4]; 2.52% in the test on Trypanosoma cruzi; -4.32% in test [5]. Moreover, the Percent Effect was 7.02% in test [6]; 7.09% in the test filed under Homo sapiens; 9.36% in test [7]; 23.5% in test [8]; -5.71% in test [9].

Turning to `COCCCN(C)C1CCCN(Cc2noc(C)n2)C1` (stereo unspecified), the Percent Effect was -1.35% in test [1]; 2.7% in test [2]; -5.43% in [3]; 12.9% in [4]; 4.18% in the test with Trypanosoma cruzi; -0.554% in [5]. Also, the Percent Effect in test [6] is -3.05%; in the test listed under Homo sapiens, 11.9%; in test [7] it was 3.96%; in [8], 15.8%; in test [9], -1.13%.

For the origin of these results see ChEMBL document CHEMBL3988442, “University of Dundee, Small-Polar-MMV Screening Library” (2021).
